TDP1 inh: blocks human tyrosyl-DNA phosphodiesterase 1; AID 485290; Q9NUW8; Potency, µM (titrated, usually from 130 µM), for inactives: at the top dose activity change, negative = inhibition, hits mostly inhibitors; actives 0.28% (n = 350,000); recombinant TDP1, AlphaScreen DNA substrate cleavage; note: % is set by controls: 0 for no effect and ±100 for the full control effect; nearly all actives have a fitted effect of over 40% in size
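Tdp1 1 nM final; 15 min RT w/ cpd; substrate 15 nM, 5 min; beads 10 ug/ml, 10 min; AlphaScreen read. Neg ctrl: no enzyme.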
G9a block: G9a (human) methyltransferase inhibition | AID 504332 | Q96KQ7 | Potency, µM (series often up to 102 µM), for inactives: at the highest dose activity, negative = inhibition, usual class: inhibitors | actives 8.8% (n = 350,000) | G9a H3K9 monomethylation, AlphaScreen, 2 h; note: % is set by controls: 0 for no effect and ±100 for the full control effect; nearly all actives have a fitted effect of over 75% in size
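AlphaScreen detection with an anti-monomethyl H3K9 antibody quantified product after a 2 h room-temperature reaction containing 500 nM biotinylated H3K9 peptide, 20 µM SAM and 20 nM enzyme, which had been preincubated 15 min with compound.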
HP1b binding inh: HP1-beta chromodomain-methylated histone interaction inhibition | AID 540317 | Potency, µM (doses to about 114 µM), for inactives: at the top dose activity change, negative = inhibition, hits mostly inhibitors | AlphaScreen HP1-beta / biotin-H3K9me3 peptide binding | actives 0.56% (n = 390,000); note: nearly all actives have a fitted effect of over 70% in size
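AlphaScreen: HP1-beta (50 nM) preformed 30 min with biotin-H3(1-18)K9me3 peptide (50 nM) in PBS pH 7.4, 0.01% Tween-20. Compound added for 30 min at RT, then streptavidin donor/nickel chelate acceptor beads (10 ug/mL) for 30 min.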
JMJD2A Tudor: blocks the human JMJD2A Tudor domain; O75164; AlphaScreen JMJD2A-Tudor / H3K4me3 peptide binding; Potency, µM (doses to about 114 µM), without a hit: top-dose activity change, negative = inhibition, most hits filed as inhibitors; actives 4.4% (n = 390,000); AID 504339; note: % is set by controls: 0 for no effect and ±100 for the full control effect; nearly all actives have a fitted effect of over 50% in size
Target sequence (O75164 whole entry, looked up, the tested form may be a part): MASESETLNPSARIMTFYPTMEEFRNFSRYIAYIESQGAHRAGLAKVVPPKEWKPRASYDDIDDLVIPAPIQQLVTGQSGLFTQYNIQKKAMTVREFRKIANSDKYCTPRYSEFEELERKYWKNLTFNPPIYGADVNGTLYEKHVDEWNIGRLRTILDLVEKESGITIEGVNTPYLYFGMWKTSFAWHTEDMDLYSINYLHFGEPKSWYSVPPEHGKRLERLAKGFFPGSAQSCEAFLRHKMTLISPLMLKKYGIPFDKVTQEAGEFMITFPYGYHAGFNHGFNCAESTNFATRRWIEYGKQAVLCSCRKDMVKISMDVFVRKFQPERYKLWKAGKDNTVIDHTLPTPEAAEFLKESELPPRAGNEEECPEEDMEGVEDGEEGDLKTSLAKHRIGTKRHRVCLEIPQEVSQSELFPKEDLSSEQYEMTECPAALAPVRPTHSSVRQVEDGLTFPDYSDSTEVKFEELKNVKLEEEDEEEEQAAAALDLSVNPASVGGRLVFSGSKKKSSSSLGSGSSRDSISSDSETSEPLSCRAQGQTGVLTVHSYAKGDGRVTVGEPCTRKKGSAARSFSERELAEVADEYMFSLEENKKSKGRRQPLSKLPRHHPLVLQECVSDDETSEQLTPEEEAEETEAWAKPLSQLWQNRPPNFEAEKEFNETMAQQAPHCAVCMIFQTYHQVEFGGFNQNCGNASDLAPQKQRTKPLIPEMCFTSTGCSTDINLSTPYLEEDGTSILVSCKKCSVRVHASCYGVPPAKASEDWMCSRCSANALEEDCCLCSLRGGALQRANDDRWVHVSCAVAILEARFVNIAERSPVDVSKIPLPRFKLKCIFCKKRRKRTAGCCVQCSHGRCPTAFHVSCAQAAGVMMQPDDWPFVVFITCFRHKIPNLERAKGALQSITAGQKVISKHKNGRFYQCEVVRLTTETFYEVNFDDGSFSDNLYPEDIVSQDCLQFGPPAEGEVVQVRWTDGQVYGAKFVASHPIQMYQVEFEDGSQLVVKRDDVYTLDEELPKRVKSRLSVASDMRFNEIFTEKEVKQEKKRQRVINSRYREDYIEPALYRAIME
Sfp PPTase inh: inhibitors of Bacillus subtilis Sfp phosphopantetheinyl transferase | AID 1490 | Biochemical Sfp PPTase activity, qHTS | actives 3.5% (n = 310,000) | Potency, µM, without a hit: largest response in the series, negative = inhibition, hits mostly inhibitors;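 note: the enzyme is Sfp with the accession as filed and its product quenches rhodamine fluorescence; 0% = enzyme reaction without inhibitor and -100% = no enzyme wells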
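After 15 min at room temperature with compound, 15 nM Sfp received 5 uM rhodamine-CoA plus 12.5 uM BHQ-2-ybbR (50 mM Hepes pH 7.6, 10 mM MgCl2). Rate came from the fluorescence difference over 30 min, ex 525/em 598 nm.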
BAZ2B inh: inhibitors of human BAZ2B bromodomain. Q9UIF8. AlphaScreen BAZ2B-H3K14Ac peptide displacement. Potency, µM (series often up to 114 µM), for the others: top-dose activity change, negative = inhibition, most hits filed as inhibitors. actives 4.4% (n = 360,000); note: % is set by controls: 0 for no effect and ±100 for the full control effect; nearly all actives have a fitted effect of over 60% in size
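AlphaScreen displacement of biotin-H3(5-23)K14Ac peptide (50 nM final) from BAZ2B (50 nM final) in PBS pH 7.4, 0.01% Tween-20; complex preformed 30 min RT, then compounds (top 110 uM) 30 min RT, beads 20 min dark.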
* = called active by the depositor; [ ] = remark or other dose. Shown are actives, neighbours in structure and some others; about 12% of the full set was active somewhere. Calls come from the whole dose curve; as a rule, active = well fitted curve in the direction sought with a large enough effect; inconclusive = small, poorly fitted or top-dose-only effect, or another doubt; inactive = no such curve, though single readings can be large; an effect the other way counts as inactive or inconclusive. Potency is the fitted concentration of half-maximal effect.

Cc1ccc(-n2c(CNc3ccc(C)c(Cl)c3)n[nH]c2=S)cc1 was read as TDP1 inh 3.7%, G9a block 50.1µM*, HP1b binding inh 10.7%, JMJD2A Tudor inconclusive, Sfp PPTase inh 5.9% and BAZ2B inh inconclusive.
For Cc1cc(/C=C2\SC(=O)NC2=O)c(C)n1-c1ccc(N2CCOCC2)cc1 the results were TDP1 inh 8.9%, HP1b binding inh 27.1%, JMJD2A Tudor -17.5%, Sfp PPTase inh -12.3% and BAZ2B inh -4.1%.
`Cc1ccc(C(=O)N(C)c2nnc(-c3ccncc3)s2)cc1` gave TDP1 inh -2.5%, HP1b binding inh 8.4%, JMJD2A Tudor 79.4µM*, Sfp PPTase inh -4.4% and BAZ2B inh -33.8%.
`Cc1cc(C)cc(NC(=O)C2CCN(C(=O)[C@@H]3Cc4ccccc4CN3)CC2)c1` gave TDP1 inh 1.4%, G9a block 50.1µM*, HP1b binding inh 29.9%, JMJD2A Tudor 22.4µM*, Sfp PPTase inh 3.0% and BAZ2B inh inconclusive.
Nc1nccc(-c2nn(-c3ccc(Cl)cc3)ccc2=O)n1 was read as TDP1 inh 0.0%, HP1b binding inh 45.0%, JMJD2A Tudor -2.0%, Sfp PPTase inh -4.3% and BAZ2B inh -1.3%.
Screening COc1ccc2[nH]c(C)c(CCN(Cc3cccs3)C(=S)Nc3ccc(F)cc3)c2c1 returned TDP1 inh 9.8%, G9a block inconclusive, HP1b binding inh inconclusive, JMJD2A Tudor inconclusive, Sfp PPTase inh 15.5% and BAZ2B inh inconclusive.
For O=C(NCCc1c[nH]c2ccccc12)/C(=C\c1cccnc1)NC(=O)c1ccccc1Br the results were TDP1 inh 4.3%, HP1b binding inh 10.2%, JMJD2A Tudor -20.1%, Sfp PPTase inh 14.9% and BAZ2B inh inconclusive.
`O=C(NCc1ccc(Cl)cc1Cl)c1cccc(N2CCCS2(=O)=O)c1` gave TDP1 inh 2.7%, G9a block -4.7%[59 µM], HP1b binding inh 15.4%, JMJD2A Tudor -10.9% and BAZ2B inh -2.4%.
`S=c1[nH]nc(COc2ccccc2)n1/N=C/c1cccnc1` gave TDP1 inh 2.4%, G9a block 1.78µM*, HP1b binding inh -8.9%, JMJD2A Tudor 10µM*, Sfp PPTase inh -5.0% and BAZ2B inh -5.8%.
Screening Cc1c(Cl)cccc1-n1c(CCC(=O)O)ccc1-c1cccs1 returned G9a block inconclusive, HP1b binding inh 4.1%, JMJD2A Tudor -34.3% and BAZ2B inh -33.2%.
`CC(=O)CC[N+](C)(C)C` gave HP1b binding inh 79.4µM* and JMJD2A Tudor -0.7%.
Cc1sc2ncn(CC(=O)N3CCC(C(N)=O)CC3)c(=O)c2c1S(=O)(=O)N1CC(C)CC(C)C1 (centres undefined) was read as TDP1 inh 4.6%, G9a block -0.6%, HP1b binding inh -95.2%, JMJD2A Tudor 100µM*, Sfp PPTase inh 14.0% and BAZ2B inh 3.3%.
`O=C(Oc1ccccc1)N1CCC2(CC1)CN(c1ccccn1)C2` gave G9a block -0.7%[12.7 µM] and Sfp PPTase inh 2.7%.
`Cc1ccc(NC(=O)/C=C/c2ccco2)cc1F` gave TDP1 inh -12.3%, G9a block 12.6µM*, HP1b binding inh inconclusive, JMJD2A Tudor -34.6% and BAZ2B inh inconclusive.
`Cc1cc(C)c(S(=O)(=O)Nc2ccc(N3CCOCC3)cc2)c(C)c1` gave TDP1 inh 10.0%, G9a block inconclusive, HP1b binding inh -11.6%, JMJD2A Tudor -34.8%, Sfp PPTase inh 5.2% and BAZ2B inh inconclusive.
For O=C(NNc1ccccn1)C(=O)NNS(=O)(=O)c1ccc(Cl)cc1 the results were TDP1 inh 11.9%, G9a block 30.1%, HP1b binding inh 31.3%, JMJD2A Tudor -18.1%, Sfp PPTase inh 14.1% and BAZ2B inh 56.2µM*.
For O=[N+]([O-])c1ccc(-c2nc(-c3ccc(F)cc3)c(-c3ccncc3)[nH]2)cc1 the results were TDP1 inh 22.0%, G9a block 35.5µM* and Sfp PPTase inh -29.0%.
`CCn1c(C)c(C)c2cc(C(=O)NCc3ccc(N(C)C)cc3)ccc21` gave TDP1 inh 13.2%, G9a block 12.6µM*, HP1b binding inh inconclusive, JMJD2A Tudor 22.4µM* and BAZ2B inh 22.4µM*.
`COCCCn1c(=S)[nH]c2ccc(N3CCOCC3)cc2c1=O` gave TDP1 inh 0.0%, G9a block inconclusive, HP1b binding inh 33.8%, JMJD2A Tudor inconclusive, Sfp PPTase inh -8.1% and BAZ2B inh 8.6%.
Screening COc1ccc(-c2nn(-c3ccc(F)cc3)c3c2cnc2ccc(F)cc23)cc1OC returned TDP1 inh 0.0%, G9a block 7.5%[59 µM], HP1b binding inh 14.3% and JMJD2A Tudor -17.0%.
For COc1ccc(/C=N/n2c(C3CCCCC3)n[nH]c2=S)c(OC)c1 the results were G9a block 14.1µM*, HP1b binding inh -8.0%, JMJD2A Tudor 39.8µM*, Sfp PPTase inh -19.3% and BAZ2B inh inconclusive.
CC1CCN(Cc2ccc(-c3nn[nH]n3)cc2)CC1 was read as TDP1 inh 2.1%, G9a block inconclusive, HP1b binding inh 26.1%, JMJD2A Tudor -3.8%, Sfp PPTase inh 6.3% and BAZ2B inh 9.2%.
For Cc1ccc(S(=O)(=O)N(CC(=O)NCC2CCCO2)Cc2ccc(F)cc2)cc1 (centres undefined) the results were TDP1 inh -5.8%, G9a block 0.2%, HP1b binding inh -25.8%, JMJD2A Tudor -23.4%, Sfp PPTase inh -4.5% and BAZ2B inh 11.6%.
Screening CCn1c(CNC(=O)c2ccc(OC)c(OC)c2)nnc1SCC(=O)c1ccc(OC)cc1 returned TDP1 inh -2.2%, G9a block 11.2µM*, HP1b binding inh -13.1%, JMJD2A Tudor -4.1%[11.4 µM], Sfp PPTase inh -14.4% and BAZ2B inh -4.4%.
`C=CCN1C(=O)N/C(=C/c2ccc(C)o2)C1=O` gave TDP1 inh 5.8%, G9a block inconclusive, HP1b binding inh -8.0%, JMJD2A Tudor -18.3%, Sfp PPTase inh 10µM* and BAZ2B inh -0.7%.
Screening Cc1[nH]c(=O)c(S(=O)(=O)c2ccccc2)c(C)c1Cl returned G9a block -1.2%, HP1b binding inh 17.1%, JMJD2A Tudor -1.4%, Sfp PPTase inh 9.2% and BAZ2B inh 27.8%.

Source: PubChem (National Center for Advancing Translational Sciences (NCATS))
